Test results as given in ChEMBL document CHEMBL3988442, “University of Dundee, Small-Polar-MMV Screening Library” (2021).
For some assays here: Measured potencies and affinities stand elsewhere.

Experiments:
Set-up in all cases: scale not given: direction of the effect not stated beside the values
[1] = molecular target: Protein translocase subunit SecA (Escherichia coli (strain K12)) (UniProt P10408); assay: Assay to Identify E. coli SecA ATPase Inhibitors; type: functional; conditions: 30 µM
[2] = molecular target: T1, Ubiquitin-activating enzyme e1, putative (Leishmania donovani (strain BPK282A1)) (UniProt E9BSI1); assay: Leishmania donovani Ubiquitin Activating Enzyme (LdE1); type: functional; conditions: 30 µM
T1 sequence (whole entry): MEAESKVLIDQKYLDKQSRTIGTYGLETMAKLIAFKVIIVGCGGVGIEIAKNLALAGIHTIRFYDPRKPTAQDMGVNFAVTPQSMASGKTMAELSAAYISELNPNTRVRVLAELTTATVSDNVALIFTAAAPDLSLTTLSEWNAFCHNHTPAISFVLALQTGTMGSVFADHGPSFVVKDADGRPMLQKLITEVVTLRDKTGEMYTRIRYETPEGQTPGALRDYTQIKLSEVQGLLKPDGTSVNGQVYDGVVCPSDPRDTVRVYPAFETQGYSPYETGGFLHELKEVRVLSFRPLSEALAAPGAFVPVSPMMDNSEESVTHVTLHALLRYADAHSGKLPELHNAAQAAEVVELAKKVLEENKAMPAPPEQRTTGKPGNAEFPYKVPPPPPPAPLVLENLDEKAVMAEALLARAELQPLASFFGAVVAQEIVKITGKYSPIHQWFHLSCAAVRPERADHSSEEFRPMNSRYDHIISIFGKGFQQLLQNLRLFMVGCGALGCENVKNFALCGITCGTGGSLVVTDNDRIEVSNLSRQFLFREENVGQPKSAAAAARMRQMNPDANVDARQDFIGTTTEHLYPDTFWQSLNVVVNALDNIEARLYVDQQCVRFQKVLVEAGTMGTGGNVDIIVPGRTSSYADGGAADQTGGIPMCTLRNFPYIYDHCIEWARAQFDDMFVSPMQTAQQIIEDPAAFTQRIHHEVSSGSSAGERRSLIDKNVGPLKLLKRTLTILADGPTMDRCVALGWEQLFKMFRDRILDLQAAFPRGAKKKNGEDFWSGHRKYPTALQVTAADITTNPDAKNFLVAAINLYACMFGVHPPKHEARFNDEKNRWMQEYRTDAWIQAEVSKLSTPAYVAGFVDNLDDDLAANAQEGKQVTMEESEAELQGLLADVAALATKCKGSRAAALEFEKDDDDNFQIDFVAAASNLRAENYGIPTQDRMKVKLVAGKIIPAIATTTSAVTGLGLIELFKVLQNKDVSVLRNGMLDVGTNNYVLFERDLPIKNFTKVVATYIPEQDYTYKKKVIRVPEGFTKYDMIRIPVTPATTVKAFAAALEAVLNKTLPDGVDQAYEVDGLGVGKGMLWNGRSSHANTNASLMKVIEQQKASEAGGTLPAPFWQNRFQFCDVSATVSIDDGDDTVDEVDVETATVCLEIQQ

[3] = molecular target: AMP-activated protein kinase, AMPK (Homo sapiens) (UniProt P54646+O43741+P54619+Q9UGJ0+Q9Y478+Q13131+Q9UGI9); assay: AMP-dependent Kinase enzyme assay. An in vitro enzyme assay that detects ADP turnover that is directly proportional to AMPK activity. This uses naive AMPK that is activated during the assay with MK-8722; type: functional; conditions: 30 µM
[4] = molecular target: Sialic acid-binding Ig-like lectin 9 (Homo sapiens) (UniProt Q9Y336); assay: Hs-Siglec9 ALPHAscreen SOP 20170721; conditions: 10 µM
Chain of Sialic acid-binding Ig-like lectin 9 (Homo sapiens) (Q9Y336 whole entry): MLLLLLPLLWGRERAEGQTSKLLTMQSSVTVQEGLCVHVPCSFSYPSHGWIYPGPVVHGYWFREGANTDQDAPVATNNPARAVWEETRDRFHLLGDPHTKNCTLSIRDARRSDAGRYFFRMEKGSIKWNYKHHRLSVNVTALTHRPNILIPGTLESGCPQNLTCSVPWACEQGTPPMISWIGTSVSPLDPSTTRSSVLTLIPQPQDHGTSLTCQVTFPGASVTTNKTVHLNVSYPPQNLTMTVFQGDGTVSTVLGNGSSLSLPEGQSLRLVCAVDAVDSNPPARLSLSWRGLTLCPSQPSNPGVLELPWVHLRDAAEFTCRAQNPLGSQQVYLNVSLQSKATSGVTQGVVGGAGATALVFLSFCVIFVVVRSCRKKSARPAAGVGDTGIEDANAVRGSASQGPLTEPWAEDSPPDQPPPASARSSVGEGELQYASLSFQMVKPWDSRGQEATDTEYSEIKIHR

Trypanosoma cruzi = assay: Trypanosoma cruzi phosphomannomutase and mannose-1-phosphate guanylyltransferase assay; type: functional; conditions: 10 µM
[5] = molecular target: T2, Arginase-2, mitochondrial (Homo sapiens) (UniProt P78540); assay: in vitro enzyme assay to detect the production of urea directly proportional to the activity of Arginase II; type: functional; conditions: 33.3 µM; further: in the data most compounds retested in dose-response had high values
T2 sequence (whole entry): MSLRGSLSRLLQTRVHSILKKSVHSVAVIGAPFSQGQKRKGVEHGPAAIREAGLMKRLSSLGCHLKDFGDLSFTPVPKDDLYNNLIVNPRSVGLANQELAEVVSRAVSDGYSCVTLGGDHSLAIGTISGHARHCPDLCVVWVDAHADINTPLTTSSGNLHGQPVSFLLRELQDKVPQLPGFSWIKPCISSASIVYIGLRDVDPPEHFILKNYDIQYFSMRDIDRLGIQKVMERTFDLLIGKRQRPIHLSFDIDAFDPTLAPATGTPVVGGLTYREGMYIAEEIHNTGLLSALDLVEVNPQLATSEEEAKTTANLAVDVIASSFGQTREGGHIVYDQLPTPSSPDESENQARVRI

[6] = molecular target: T3, Proteasome subunit beta (Trypanosoma cruzi) (UniProt O96673); assay: Trypanosoma cruzi proteasome chymotrypsin-like activity (TcProtChymo) assay.; further: in the data most compounds retested in dose-response had high values; type: functional; conditions: 9.37 µM
T3 sequence (whole entry): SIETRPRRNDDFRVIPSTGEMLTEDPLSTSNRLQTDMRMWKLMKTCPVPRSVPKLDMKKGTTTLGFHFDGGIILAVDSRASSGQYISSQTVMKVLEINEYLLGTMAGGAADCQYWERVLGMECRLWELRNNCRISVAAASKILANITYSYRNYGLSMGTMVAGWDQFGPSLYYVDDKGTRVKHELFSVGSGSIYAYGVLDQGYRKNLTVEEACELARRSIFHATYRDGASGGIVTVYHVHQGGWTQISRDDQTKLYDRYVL

Homo sapiens = species on record: Homo sapiens; assay: To identify inhibition of the IFN signalling (Jak-Stat) pathway via expression of an eGFP reporter gene under the control of an IFN-stimulated response element (ISRE) containing MxA promoter.; type: functional; conditions: 30 µM
[7] = molecular target: T4, Tyrosyl-tRNA synthetase, putative (Trypanosoma cruzi (strain CL Brener)) (UniProt Q4DSP6); assay: Trypanosoma cruzi tyrosyl tRNA synthetase (TcYRS) _High Tyrosine SOP; type: functional; conditions: 30 µM; further: in the data most compounds retested in dose-response had high values
T4 sequence (whole entry): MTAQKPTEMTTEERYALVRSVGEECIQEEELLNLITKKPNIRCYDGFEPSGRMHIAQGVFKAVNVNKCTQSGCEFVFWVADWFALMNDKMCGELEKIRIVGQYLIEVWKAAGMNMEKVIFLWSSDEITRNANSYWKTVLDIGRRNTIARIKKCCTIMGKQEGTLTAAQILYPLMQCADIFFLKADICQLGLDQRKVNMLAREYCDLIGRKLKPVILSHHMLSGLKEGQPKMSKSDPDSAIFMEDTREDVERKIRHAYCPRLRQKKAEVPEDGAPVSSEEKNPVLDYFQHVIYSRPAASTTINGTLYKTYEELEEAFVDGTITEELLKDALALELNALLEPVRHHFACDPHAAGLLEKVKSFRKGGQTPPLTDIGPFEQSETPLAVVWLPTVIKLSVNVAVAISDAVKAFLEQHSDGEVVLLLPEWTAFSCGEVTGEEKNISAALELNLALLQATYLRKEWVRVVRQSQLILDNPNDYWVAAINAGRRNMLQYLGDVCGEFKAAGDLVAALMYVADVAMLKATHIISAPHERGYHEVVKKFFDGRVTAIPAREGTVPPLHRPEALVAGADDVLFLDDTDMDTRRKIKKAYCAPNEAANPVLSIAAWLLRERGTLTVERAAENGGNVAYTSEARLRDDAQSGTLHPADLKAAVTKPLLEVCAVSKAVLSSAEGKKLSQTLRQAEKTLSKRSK

[8] = molecular target: T4, Tyrosyl-tRNA synthetase, putative (Trypanosoma cruzi (strain CL Brener)); assay: Trypanosoma cruzi tyrosyl tRNA synthetase (TcYRS) SOP; type: functional; conditions: 30 µM
[9] = molecular target: Chromo domain-containing protein 1 (Saccharomyces cerevisiae (strain ATCC 204508 / S288c) (Baker's yeast)) (UniProt P32657); assay: ScCHD-1 Enzyme Inhibition Assay; type: functional; conditions: 30 µM; further: in the data most compounds retested in dose-response had high values
Chain of Chromo domain-containing protein 1 (Saccharomyces cerevisiae (strain ATCC 204508 / S288c) (Baker's yeast)) (P32657 whole entry, the tested form may be a part): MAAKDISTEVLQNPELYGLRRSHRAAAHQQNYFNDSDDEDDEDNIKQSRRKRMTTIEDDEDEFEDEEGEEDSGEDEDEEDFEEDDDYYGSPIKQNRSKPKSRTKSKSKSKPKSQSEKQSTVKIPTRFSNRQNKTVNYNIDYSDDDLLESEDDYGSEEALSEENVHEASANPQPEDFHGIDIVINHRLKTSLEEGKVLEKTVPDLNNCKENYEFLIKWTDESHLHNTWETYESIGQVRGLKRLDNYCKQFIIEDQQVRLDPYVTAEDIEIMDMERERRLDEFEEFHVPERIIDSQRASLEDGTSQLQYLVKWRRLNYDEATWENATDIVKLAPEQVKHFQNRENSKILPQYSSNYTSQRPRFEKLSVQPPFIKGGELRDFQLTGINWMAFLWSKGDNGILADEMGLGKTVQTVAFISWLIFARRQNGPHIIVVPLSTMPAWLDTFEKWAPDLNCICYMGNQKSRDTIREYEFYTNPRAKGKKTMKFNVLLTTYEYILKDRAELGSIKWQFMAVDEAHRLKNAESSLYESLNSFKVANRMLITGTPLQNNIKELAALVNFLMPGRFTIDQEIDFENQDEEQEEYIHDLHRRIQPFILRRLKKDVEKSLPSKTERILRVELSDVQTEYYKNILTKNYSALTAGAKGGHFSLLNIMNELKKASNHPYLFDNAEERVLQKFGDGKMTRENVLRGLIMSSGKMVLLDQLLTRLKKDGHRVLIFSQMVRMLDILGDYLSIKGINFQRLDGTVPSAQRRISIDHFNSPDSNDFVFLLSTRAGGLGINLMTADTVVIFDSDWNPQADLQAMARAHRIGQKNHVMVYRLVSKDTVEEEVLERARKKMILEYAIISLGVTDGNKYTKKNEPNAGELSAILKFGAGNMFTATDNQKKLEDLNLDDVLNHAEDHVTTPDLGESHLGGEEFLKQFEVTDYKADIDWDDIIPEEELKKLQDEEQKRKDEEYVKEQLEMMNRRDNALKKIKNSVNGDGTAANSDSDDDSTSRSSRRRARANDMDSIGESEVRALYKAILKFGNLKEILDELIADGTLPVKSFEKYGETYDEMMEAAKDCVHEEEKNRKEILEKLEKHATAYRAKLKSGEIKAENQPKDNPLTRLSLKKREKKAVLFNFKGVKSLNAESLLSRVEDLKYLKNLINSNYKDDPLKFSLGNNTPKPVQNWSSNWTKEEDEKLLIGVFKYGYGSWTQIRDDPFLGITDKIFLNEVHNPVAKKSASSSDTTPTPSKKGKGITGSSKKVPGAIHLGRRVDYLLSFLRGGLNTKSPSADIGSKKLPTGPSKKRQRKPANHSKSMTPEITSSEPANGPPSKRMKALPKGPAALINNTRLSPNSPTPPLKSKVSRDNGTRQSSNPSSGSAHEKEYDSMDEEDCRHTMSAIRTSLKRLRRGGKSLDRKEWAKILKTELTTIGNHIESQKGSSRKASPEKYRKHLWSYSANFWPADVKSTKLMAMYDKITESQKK

Chain of Protein translocase subunit SecA (Escherichia coli (strain K12)) (P10408 whole entry): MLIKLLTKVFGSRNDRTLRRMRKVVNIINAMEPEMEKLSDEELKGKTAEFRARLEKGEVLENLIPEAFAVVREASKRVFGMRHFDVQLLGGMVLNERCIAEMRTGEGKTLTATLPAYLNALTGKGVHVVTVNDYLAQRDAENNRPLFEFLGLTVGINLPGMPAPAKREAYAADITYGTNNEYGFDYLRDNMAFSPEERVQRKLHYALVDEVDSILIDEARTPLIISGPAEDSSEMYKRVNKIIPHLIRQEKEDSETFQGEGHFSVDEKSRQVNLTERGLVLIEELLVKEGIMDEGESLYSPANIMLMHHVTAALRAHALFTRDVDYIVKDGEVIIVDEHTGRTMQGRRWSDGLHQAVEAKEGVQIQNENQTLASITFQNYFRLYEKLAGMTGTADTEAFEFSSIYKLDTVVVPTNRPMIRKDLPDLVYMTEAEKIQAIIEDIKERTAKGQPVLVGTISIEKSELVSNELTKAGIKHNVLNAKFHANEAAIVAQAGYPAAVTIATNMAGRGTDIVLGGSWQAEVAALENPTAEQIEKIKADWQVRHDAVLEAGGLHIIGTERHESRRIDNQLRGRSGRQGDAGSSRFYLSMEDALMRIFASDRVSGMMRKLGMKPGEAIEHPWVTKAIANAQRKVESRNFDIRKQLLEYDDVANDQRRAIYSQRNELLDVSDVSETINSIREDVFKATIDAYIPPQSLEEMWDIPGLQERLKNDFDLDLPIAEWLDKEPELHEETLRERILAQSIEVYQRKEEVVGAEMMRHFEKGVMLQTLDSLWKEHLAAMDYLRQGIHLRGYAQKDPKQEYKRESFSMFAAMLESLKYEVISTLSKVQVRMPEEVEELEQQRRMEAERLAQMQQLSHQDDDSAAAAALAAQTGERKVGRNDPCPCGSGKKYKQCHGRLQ

SMILES	Percent Effect [1] [%]	Percent Effect [2] [%]	Percent Effect [3] [%]	Percent Effect [4] [%]	Percent Effect (Trypanosoma cruzi) [%]	Percent Effect [5] [%]	Percent Effect [6] [%]	Percent Effect (Homo sapiens) [%]	Percent Effect [7] [%]	Percent Effect [8] [%]	Percent Effect [9] [%]
COc1ccc(C(C(=O)O)N2CCCN(C3CCCC3)CC2)cc1OC (stereo not given)	-8.69	0	-2.66	-4.35	-3.81	-2.23	-0.429	16	-9.68	-1.24	-4.58
COc1ccc(NC(=O)Cn2nc(C)ccc2=O)cc1OC	-3.84	-1.33	2.94	4.69	-0.786	-5.46	7.39	-3.33	3.17	5.13	0.459
COCC(=O)N1CCC(c2nccn2CC2CC2)CC1	0.53	10.8	-6.45	8.36	5.41	8.57	19.8	-2.14	6.88	19.5	-2.23
CCC(CC)c1cc(CNC(=O)N2CCOCC2CC)on1 (stereo not given)	-3.39	0	-0.644	2.45	7.33	-1.24	0.0858	-31.4	0	1.24	-0.017
O=C1[C@@H]2CCN(Cc3ccoc3)C[C@@H]2OCCN1c1ccccc1	-5.21	10.7	13	1.36	-2.95	8.16	5.02	5.67	3.19	11.5	1.78
Cc1cccc(OCCC(=O)N(C)CCNS(C)(=O)=O)c1C	-2.9	5.26	8.08	6.9	-4.58	-2.37	7.96	3.29	2.13	13	-5.08
CC(=O)NC(C)c1ccc(OCC2CC2)c(F)c1 (stereo not given)	-2.63	5.26	-0.202	5	3.21	-9.47	4.7	7.74	4.25	7.79	-7.19
Cc1nc(C)n(CC2CCCN2Cc2cscn2)n1 (stereo not given)	-4.14	2.6	3.5	10.9	2.64	-0.21	-0.404	-14.6	5.71	11.8	-13.6
CN(CCCOc1ccccc1)C(=O)CN1CCc2cncnc2C1	-1.71	26.3	-41.1	4.54	9.24	-0.719	10.6	-5.43	30.1	38.3	-11.5
CC(C)c1ccc(O)c(C(=O)N2CCN(Cc3cscn3)CC2)c1	-1.48	16.2	0.162	10.1	5.85	-6.1	4.85	26.8	5.94	18.3	-3.11
